BLM helicase inh: qHTS Assay for Inhibitors of Bloom's syndrome helicase (BLM) | actives 0.2% (n = 350,000) | RecQ-like DNA helicase BLM (Homo sapiens), P54132 | Potency, µM (top dose mostly 56.1 µM), without a hit: top-dose activity change, negative = inhibition, actives largely listed as inhibitors | recombinant BLM DNA unwinding, fluorescence dequenching;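 further: plate controls were vehicle for no effect and no enzyme for full effect; nearly all actives have a fitted effect of over 35% in size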
TDP1 block: qHTS Assay for Inhibitors of Tyrosyl-DNA Phosphodiesterase (TDP1). AID 485290, 2010. Potency, µM (series often up to 130 µM), for the others: at the highest dose activity change, negative = inhibition, actives largely listed as inhibitors. recombinant TDP1, AlphaScreen DNA substrate cleavage. Tyrosyl-DNA phosphodiesterase 1 (Homo sapiens), Q9NUW8. actives 0.28% (n = 350,000); further: nearly all actives have a fitted effect of over 40% in size
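Steps: enzyme plus compound, 15 min RT; add biotin/phosphotyrosine-FITC oligonucleotide (15 nM final), react 5 min; add donor/acceptor beads (10 ug/ml final), 10 min; read AlphaScreen. Tdp1 at 1 nM final.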
RECQ1 helicase: qHTS Assay for Inhibitors of RecQ-Like Dna Helicase 1 (RECQ1) | ATP-dependent DNA helicase Q1 (Homo sapiens), P46063 | RECQ1 DNA unwinding, red fluorescence kinetic read | Potency, µM (titrated, usually from 57.3 µM), for inactives: at the top dose activity, negative = inhibition, actives largely listed as inhibitors | actives 0.54% (n = 240,000) | AID 2549, 2010;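 further: plate controls were vehicle for no effect and no enzyme for full effect; nearly all actives have a fitted effect of over 30% in size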
Target sequence (P46063 whole entry, looked up): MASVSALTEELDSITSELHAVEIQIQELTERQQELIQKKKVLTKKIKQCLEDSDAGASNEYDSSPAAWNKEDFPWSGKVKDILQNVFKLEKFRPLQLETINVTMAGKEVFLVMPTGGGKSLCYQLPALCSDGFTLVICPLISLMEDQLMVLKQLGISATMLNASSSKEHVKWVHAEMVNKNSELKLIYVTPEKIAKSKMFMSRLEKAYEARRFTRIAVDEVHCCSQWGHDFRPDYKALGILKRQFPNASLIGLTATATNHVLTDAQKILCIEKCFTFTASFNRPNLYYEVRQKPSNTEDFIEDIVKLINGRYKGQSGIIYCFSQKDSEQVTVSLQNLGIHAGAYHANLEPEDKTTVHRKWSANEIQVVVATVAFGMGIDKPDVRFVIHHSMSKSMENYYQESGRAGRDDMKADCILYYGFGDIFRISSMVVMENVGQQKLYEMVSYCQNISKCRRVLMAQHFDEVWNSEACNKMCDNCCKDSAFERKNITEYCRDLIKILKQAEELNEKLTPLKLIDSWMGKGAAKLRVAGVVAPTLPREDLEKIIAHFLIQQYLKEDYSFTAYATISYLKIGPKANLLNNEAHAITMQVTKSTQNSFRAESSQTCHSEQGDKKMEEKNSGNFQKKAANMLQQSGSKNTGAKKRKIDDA
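RECQ1T1 50 nM; forked duplex (20 bp + 30-nt ss tails) 200 nM, ATP 2 mM final; pH 8.0, 2 mM MgCl2, 2.5 ug/ml poly(dI-dC); 15 min compound preincubation; discontinuous kinetic read over 2 h at RT.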
APE1 inh-1: qHTS Assay for Inhibitors of the Human Apurinic/apyrimidinic Endonuclease 1 (APE1). DNA repair nuclease/redox regulator APEX1 (Homo sapiens), P27695. actives 0.35% (n = 350,000). AID 2517, 2012. Potency, µM (series often up to 65.8 µM), for inactives: top-dose activity change, negative = inhibition, actives largely listed as inhibitors. recombinant APE1, TAMRA/BHQ-2 abasic DNA cleavage fluorescence;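 further: plate controls were vehicle for no effect and reference inhibitor for full effect; nearly all actives have a fitted effect of over 55% in size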
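Activity was derived from the fluorescence gain between first and third kinetic reads (60 s intervals, ex 525/em 598 nm) after 50 nM THF-abasic TAMRA/BHQ-2 duplex was added to 0.75 nM APE1 preincubated 15 min with compound.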
KAT2A inh: qHTS Assay for Inhibitors of GCN5L2; Histone acetyltransferase KAT2A (Homo sapiens), Q92830; GCN5L2 HAT assay, ThioGlo1 CoA-SH fluorescence; Potency, µM (series often up to 58.9 µM), for the others: at the top dose activity change, negative = inhibition, hits mostly inhibitors; actives 0.21% (n = 390,000)
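GCN5L2 (20nM final) in 50mM HEPES, 0.1mM EDTA pH 7.5, 0.01% Tween-20 was preincubated 15 min at room temperature with compound, then given ThioGlo1 (50uM), H3(1-25) peptide (75uM) and acetyl-CoA (70uM); CoA-thiol fluorescence (Ex340/Em540) was read at 0 and 20 min.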
APE1 dye cs: Counterscreen for APE1 Inhibitors: Fluorescent Dye Displacement Assay; Potency, µM (doses to about 28.5 µM), for the others: at the top dose activity change, negative = inhibition, most hits filed as inhibitors; DNA fluorescent dye displacement counterscreen, fluorescence; shares compounds with APE1 inh-1; actives 7% (n = 480);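 further: loss of thiazole orange fluorescence as the dye is displaced from duplex DNA; 0% = ThO with dsDNA and no compound and -100% = ThO without dsDNA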
Endo IV inh: Counterscreen for APE1 Inhibitors: qHTS Assay for Inhibitors of Endonuclease IV; shares compounds with APE1 inh-1; actives 4% (n = 560); E. coli Endo IV, fluorogenic AP-site DNA cleavage; Potency, µM (doses to about 27.1 µM), for inactives: at the top dose activity change, negative = inhibition, hits mostly inhibitors;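 further: plate controls were uninhibited enzyme wells for no effect and no enzyme buffer wells for full effect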
APE1 inh-2: Confirmation qHTS Assay for Inhibitors of the Human Apurinic/apyrimidinic Endonuclease 1 (APE1). shares compounds with APE1 inh-1. purified APE1, fluorogenic abasic-site DNA cleavage. Potency, µM (highest dose often 57.1 µM), for the others: at the highest dose activity change, negative = inhibition, usual class: inhibitors. actives 44% (n = 750). AID 2572, 2010; further: nearly all actives have a fitted effect of over 30% in size
APE1 FP inh: qHTS FP-Based Assay for Inhibitors of the Human Apurinic/apyrimidinic Endonuclease 1 (APE1); shares compounds with APE1 inh-1; APE1 binding to TAMRA-labelled double-stranded DNA, fluorescence polarization displacement; Potency, µM (top dose mostly 28.5 µM), for the others: at the highest dose activity, negative = inhibition, usual class: inhibitors; actives 7% (n = 480)
Numbers without * were called inactive; i = inactive; ? = inconclusive; / = not tested or not shown; ! = repeats disagree; [ ] = remark or other dose. In the library only some 0.87% were active in any assay of this set; here they are far more common. The call rests on the fitted dose curve; in most records, active means well fitted curve in the direction sought with a large enough effect; inconclusive means small, poorly fitted or top-dose-only effect, or another doubt; inactive means no such curve, though single readings can be large; an effect the other way counts as inactive or inconclusive. Unless noted, on the % scale 0 is the no-effect control and ±100 the full control effect; potency means the concentration at half of the fitted maximal effect.

SMILES	BLM helicase inh	TDP1 block	RECQ1 helicase	APE1 inh-1	KAT2A inh	others
Cc1cccc(C)c1[N+](=O)[O-]	/	19.4%	-1.8%	2.2%	/
CC1(C)C(C(=O)O)N2C(=O)CC2S1(=O)=O (stereo unspecified)	-1.3%	1.0%	i	16.4%	7.6%
Clc1ccc(CC[C@H](Cn2ccnc2)Sc2c(Cl)cccc2Cl)cc1	0.0%[21.4 µM]	25.1%[21 µM]	i	/	-17.8%[21.4 µM]
CC(CCC(=O)O)C1CCC2C3CC[C@H]4CC(O)CC[C@@]4(C)C3CC[C@@]12C (stereo partly specified)	-29.8%	-4.5%[56.1 µM]	3.5%	?	?
O=c1c2ccccc2nc(/C=C/c2ccc(O)cc2)n1-c1ccc(O)cc1	-9.4%	/	/	26.3%	-0.4%
C=C(C)[C@@H]1CC[C@]2(C(=O)O)CC[C@]3(C)[C@H](CCC4[C@@]5(C)CC[C@H](O)C(C)(C)[C@@H]5CC[C@]43C)[C@@H]12 (stereo partly specified)	/	3.7%	i	6.4%	3.9%
CC(C)CCCC(C)C1CCC2C3CC(=O)[C@H]4CC(O)CC[C@]4(C)C3CC[C@@]12C (stereo partly specified)	-11.1%	-4.5%[56.1 µM]	-9.8%	12.5%	-12.2%
NC(N)=Nc1ccc2[nH]c3c(c2c1)C[C@@]1(O)[C@H]2Cc4ccc(O)c5c4[C@@]1(CCN2CC1CC1)[C@H]3O5	/	11.2%	-3.4%	19.7%	3.55µM*
O=c1c2ccccc2nc(/C=C/c2ccc(O)cc2)n1-c1cccc(O)c1	25.1µM*	?	-13.3%	?	?
CC[C@@H]1/C=C/C=C/C[C@H](C)[C@@H](O)[C@](C)(O)C(=O)[C@H](C)[C@@H](O)[C@H](C)C(=O)[C@H](C)[C@@H](O)[C@H](C)/C=C/C(=O)O[C@H]2[C@@H](C)[C@@H](CC1)O[C@@]1(CC[C@@H](C)[C@@H](C[C@H](C)O)O1)[C@@H]2C	/	13.4%	i	2.7%	-14.9%
CC(=O)OCC1=C(C(=O)O)N2C(=O)C(NC(=O)CCCC(N)C(=O)O)C2SC1 (stereo unspecified)	?	25.1µM*	3.3%	22.4µM*	14.6%	APE1 dye cs=-1.3%[57.1 µM];Endo IV inh=27.3%[57.1 µM];APE1 inh-2=-7.3%;APE1 FP inh=30.2%[57.1 µM]
NC1C=CC=C(C(=O)O)C1 (stereo unspecified)	/	3.98µM*!	-12.9%	12.6µM*!	?
CNC[C@H](O)c1ccc(OC(=O)C(C)(C)C)c(OC(=O)C(C)(C)C)c1	-5.1%[21.4 µM]	4.3%[56.1 µM]	-1.5%[25.9 µM]	/	?
Cc1cccc(C)c1O	/	13.8%	-3.1%	30.7%	/
CC(=O)c1c(O)n(-c2cccc(Cl)c2)c(=O)[nH]c1=O (tested in a mixture with another compound)	-6.7%	1.2%	-7.1%	0.1%	-2.7%
COc1ccc(CN2C(=O)NC(=O)/C(=C\c3ccco3)C2=O)cc1	?	/	?	22.4µM*	?	APE1 dye cs=?;Endo IV inh=1.9%;APE1 inh-2=14.1µM*;APE1 FP inh=-8.4%
O=c1[nH]c(=S)n(-c2ccccc2)c(O)c1/C=N/N1CCCCC1c1cccnc1 (stereo unspecified)	-5.0%	5.8%	25.1µM*	?	-17.7%
Cc1cc(=O)oc2c3c(cc(OCC(=O)N4CCC[C@H]4C(=O)O)c12)OC(C)(C)CC3	1.7%	/	/	18.2%	?
O=c1[nH]c(=S)n(-c2cccc(Cl)c2)c(O)c1/C=N/N1CCOCC1	-4.4%	/	-8.4%	0.2%	28.8%
O=C1NC(=O)N(Cc2ccc(F)cc2)C(=O)/C1=C\c1ccc([N+](=O)[O-])s1	-18.1%	3.9%	31.6µM*	?	?
COc1ccccc1N1C(=O)NC(=O)/C(=C/c2ccc([N+](=O)[O-])s2)C1=O	-13.8%	-5.2%	-25.9%	-11.9%	-13.7%
O=C(O)c1cc(Oc2ccc([N+](=O)[O-])cc2)cc(Oc2ccc([N+](=O)[O-])cc2)c1	-3.0%	10.2%	-11.2%	-4.5%	?
C/C=C(/C)C(=O)O[C@H]1C(C)=C2C([C@@H]1OC(=O)CCCCCCC)[C@@](C)(OC(C)=O)C[C@@H](OC(=O)CCC)[C@@]1(O)[C@H]2OC(=O)[C@@]1(C)O (stereo partly specified)	/	12.9%[56.1 µM]	-15.2%	-3.9%	/	Endo IV inh=10µM*;APE1 inh-2=?
Clc1cnc(Oc2ccc(Oc3ncc(Cl)cc3Cl)cc2)c(Cl)c1	-2.5%	5.8%[56.1 µM]	-7.4%	-7.6%	-11.7%	Endo IV inh=-0.6%[57.1 µM];APE1 inh-2=-11.1%
CC1=C2C3OC(=O)C(C)C3CC[C@@]2(C)C=CC1=O (stereo partly specified)	1.7%	14.1µM*!	-16.2%	?	?	Endo IV inh=-4.5%[57.1 µM];APE1 inh-2=-4.3%
SMILES	BLM helicase inh	TDP1 block	RECQ1 helicase	APE1 inh-1	KAT2A inh	others
COc1cc2c(cc1O)[C@H]1Cc3ccc(OC)c(O)c3CN1CC2	-11.7%[21.4 µM]	11.3%[21 µM]	i	-4.3%[21 µM]	-59.2%[21.4 µM]
CC1CCC(C(C)C)C(=O)C1 (stereo unspecified)	-11.9%	12.1%[56.1 µM]	8.4%	/	?
C=C1CCC(O)C/C1=C/C=C1\CCC[C@]2(C)[C@@H]([C@H](C)CCCC(C)C)CC[C@@H]12 (stereo partly specified)	-3.3%	11.5%	-7.5%	-2.6%	-13.1%
CS(=O)c1ccc(-c2nc(-c3ccc(F)cc3)c(-c3ccncc3)[nH]2)cc1 (stereo unspecified)	4.4%	13.4%	6.1%	16.9%	-5.0%
CC[C@@]1(O)C(=O)OCc2c1cc1n(c2=O)Cc2cc3ccccc3nc2-1	5.2%	0.3%	-3.1%	9.4%	?	Endo IV inh=-4.6%[57.1 µM];APE1 inh-2=-22.5%
On1ccccc1=S	/	/	/	6.9%	12.6µM*
